Where “and” joins values, the source holds several entries; their conditions need not be identical. Equal entries are not always repeated. Records with an inconclusive call do not appear. Entries that show only a call come without a potency. Unmarked numbers belong to inactive results. Calls of active or inactive are those of the source. Calls come from the whole dose curve; as a rule, active = well fitted curve in the direction sought with a large enough effect; inconclusive = small, poorly fitted or top-dose-only effect, or another doubt; inactive = no such curve, though single readings can be large; an effect the other way counts as inactive or inconclusive.
How the values were obtained:
[1] = Quantitative highthroughput screen to assess conditional lethalithy of NOMO1 cells grown in RPMI1640 with dialyzed fetal bovine serum (RPMI+ds) (AID 1963877); settings: NOMO1 in RPMI+dialyzed FBS viability, ATP luminescence, 48 h; series mostly up to 45.8 µM; note: nearly all actives have a fitted effect of over 30% in size; note: potency is the fitted concentration of half-maximal effect
Summary of the method: (§1)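 Each medium arm—HPLM with 10% dialyzed FBS, or RPMI1640 with 5 mM glucose and 10% untreated or dialyzed FBS—was screened against an 11-point, 3-fold compound titration for 48 h at 37 °C, with CellTiter-Glo luminescence as endpoint.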

[2] = Quantitative highthroughput screen to assess conditional lethalithy of NOMO1 cells grown in Human Plasma-Like Medium with dialyzed fetal bovine serum (HPLM+ds) (AID 1963878); settings: NOMO1 AML cells in HPLM+ds, CellTiter-Glo viability, 48 h; series mostly up to 45.8 µM; note: nearly all actives have a fitted effect of over 35% in size; note: potency is the fitted concentration of half-maximal effect
Summary of the method: as §1

[3] = Quantitative highthroughput screen to assess conditional lethalithy of P12 Ichikawa cells grown in RPMI1640 with dialyzed fetal bovine serum (RPMI+ds) (AID 1963880); settings: ATP luminescence, 48 h; Potency: P12-Ichikawa viability; series mostly up to 45.8 µM; note: nearly all actives have a fitted effect of over 35% in size; note: potency is the fitted concentration of half-maximal effect
Summary of the method: as §1

[4] = Quantitative highthroughput screen to assess conditional lethalithy of SEM cells grown in Human Plasma-Like Medium with dialyzed fetal bovine serum (HPLM+ds) (AID 1963882); settings: SEM B-ALL cells in HPLM+ds, CellTiter-Glo viability, 48 h; series mostly up to 45.8 µM; note: nearly all actives have a fitted effect of over 35% in size; note: potency is the fitted concentration of half-maximal effect
Summary of the method: as §1

[5] = Quantitative highthroughput screen to assess conditional lethalithy of P12 Ichikawa cells grown in Human Plasma-Like Medium with dialyzed fetal bovine serum (HPLM+ds) (AID 1963879); settings: ATP luminescence, 48 h; Potency: viability; series mostly up to 45.8 µM; note: nearly all actives have a fitted effect of over 35% in size; note: potency is the fitted concentration of half-maximal effect
Summary of the method: as §1

[6] = Quantitative highthroughput screen to assess conditional lethalithy of SEM cells grown in RPMI1640 with unreated serum (RPMI+s) (AID 1963883); settings: SEM B-ALL cells, CellTiter-Glo viability, 48 h; series mostly up to 45.8 µM; note: nearly all actives have a fitted effect of over 35% in size; note: potency is the fitted concentration of half-maximal effect
Summary of the method: as §1

[7] = Quantitative highthroughput screen to assess conditional lethalithy of SEM cells grown in RPMI1640 with dialyzed fetal bovine serum (RPMI+ds) (AID 1963884); settings: SEM B-ALL cells, RPMI+dialyzed FBS, CellTiter-Glo viability, 48 h; series mostly up to 45.8 µM; note: nearly all actives have a fitted effect of over 35% in size; note: potency is the fitted concentration of half-maximal effect
Summary of the method: as §1

[8] = Quantitative highthroughput screen to assess conditional lethalithy of P12 Ichikawa cells grown in RPMI1640 with untreated serum (RPMI+s) (AID 1963881); settings: ATP luminescence, 48 h; Potency: viability; series mostly up to 45.8 µM; note: nearly all actives have a fitted effect of over 35% in size; note: potency is the fitted concentration of half-maximal effect
Summary of the method: as §1

[9] = Cellular viability qHTS for adrenocortical cancer (ACC) cell line SW-13 (AID 1963989); settings: SW-13 ACC cells viability, CellTiter-Glo, 48 h; activity (max response): active compounds read low;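 note: cells grown in serum-free medium with ITS supplement; nearly all actives have a fitted effect of over 65% in size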
Summary of the method: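 IC50 and maximal-response values come from four-parameter logistic fits of titration data. SW-13 cells in serum-free medium received compounds (up to 46 uM final) for 48 h before CellTiter-Glo luminescence.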

[10] = Cellular viability qHTS for adrenocortical cancer (ACC) cell line NCI-H295R (AID 1963990); settings: CellTiter-Glo ATP luminescence, 48 h; series mostly up to 46.1 µM; note: nearly all actives have a fitted effect of over 60% in size
Summary of the method: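 Adrenocortical carcinoma cells, suspended at 300 000 cells/mL in serum-free DMEM plus ITS, rested overnight before pin transfer of compound. After two days' incubation, ATP-dependent luminescence was recorded and curve-fitted.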

Structure (SMILES)	Potency [1]	Potency [2]	Potency [3]	Potency [4]	Potency [5]	Potency [6]	Potency [7]	Potency [8]	activity (max response) [9]	Potency [10]
O=c1[nH]c(=O)n([C@H]2C[C@@H](O)[C@@H](CO)O2)cc1I	inactive	11.8 µM (active)	inactive	7.43 µM (active)						
C=C1[C@H](n2cnc3c(=O)[nH]c(N)nc32)C[C@H](O)[C@H]1CO	3.72 µM (active)	4.18 µM (active)	1.18 µM (active)	0.187 µM (active)	2.64 µM (active)	0.526 µM (active)	0.0469 µM (active)			
C=CCNC1=C2C[C@@H](C)C[C@H](OC)[C@@H](O)[C@@H](C)C=C(C)[C@H](OC(N)=O)[C@@H](OC)C=CC=C(C)C(=O)NC(=CC1=O)C2=O	5.9 µM (active)	5.9 µM (active)		0.526 µM (active)		0.332 µM (active)	0.332 µM (active)			
COC(=O)[C@]12CCC(C)(C)C[C@@H]1[C@@H]1C(=O)C=C3[C@@]4(C)C=C(C#N)C(=O)C(C)(C)[C@@H]4CC[C@@]3(C)[C@]1(C)CC2	8.33 µM (active)	9.35 µM (active)		7.43 µM (active)	9.35 µM (active)		6.62 µM (active)	9.35 µM (active)		
COc1ccc(CC2=NN3C([C@@H](CCc4ccccc4)[C@@H](C)O)=NC(C)C3C(=O)N2)cc1OC (some centres not stated)	inactive	inactive	inactive	inactive	inactive	inactive	inactive	inactive	3.98%	inactive
OCc1ccccc1O[C@@H]1O[C@H](CO)[C@H](O)[C@H](O)[C@H]1O	13.2 µM (active)	7.43 µM (active)	16.6 µM (active)							
N#CC(=C1Nc2ccccc2S1)c1ccnc(OCc2ccc(CN3CCOCC3)cc2)n1	8.33 µM (active)	6.62 µM (active)		inactive		inactive				
COC1=C(OC)C(=O)C(CC=C(C)CCC=C(C)CCC=C(C)CCC=C(C)CCC=C(C)CCC=C(C)CCC=C(C)CCC=C(C)CCC=C(C)CCC=C(C)C)=C(C)C1=O	inactive		inactive	inactive	inactive	inactive	inactive			
O=c1[nH]c(=O)n(C2CCCO2)cc1F (configuration not stated)	inactive	inactive		inactive	inactive	inactive			4.88%	inactive
CC(C)OC(=O)C(C(=O)OC(C)C)=C1SC=CS1	inactive				inactive		inactive	inactive	-12.3% and 0.529%	inactive
O=C1c2c(O)cccc2[C@@H]([C@@H]2O[C@H](CO)[C@@H](O)[C@H](O)[C@H]2O)c2cc(CO)cc(O)c21	inactive	inactive	inactive	inactive	inactive	inactive	inactive			
CC1(C)[C@H](O[C@H]2O[C@H](C(=O)O)[C@@H](O)[C@H](O)[C@H]2O[C@@H]2O[C@H](C(=O)O)[C@@H](O)[C@H](O)[C@H]2O)CC[C@@]2(C)[C@H]1CC[C@]1(C)[C@H]2C(=O)C=C2[C@H]3C[C@@](C)(C(=O)O)CC[C@]3(C)CC[C@]21C	inactive		inactive	inactive	inactive	inactive	inactive	inactive		
CN(NC(=O)CC(=O)NN(C)C(=S)c1ccccc1)C(=S)c1ccccc1	0.0588 µM (active)	0.066 µM (active)	0.0741 µM (active)	0.0371 µM (active)	0.0831 µM (active)	0.0417 µM (active)	0.0417 µM (active)	0.0741 µM (active)		
COc1ccc2c(c1)CC[C@H]1[C@@H]2CC[C@]2(C)[C@@H](NCCCCCCN3C(=O)C=CC3=O)CC[C@H]12	inactive	inactive	inactive		inactive	inactive	inactive	inactive		
COc1ccc(-c2coc3cc(O)ccc3c2=O)cc1	inactive		inactive	inactive	inactive	inactive	inactive	inactive		
CC1(C)C(=O)N(CCN2CCC(C(=O)c3ccc(F)cc3)CC2)c2ccccc21	18.7 µM (active)			inactive	inactive	inactive	inactive	inactive		
CC(C)N1[N]C(=C2C=c3cc(O)ccc3=N2)c2c(N)ncnc21	7.43 µM (active)	0.935 µM (active)		1.48 µM (active)		2.96 µM (active)	2.64 µM (active)	4.18 µM (active)		
O=S(=O)(NCCNCC=Cc1ccc(Br)cc1)c1cccc2cnccc12	inactive		inactive					inactive		
O=c1[nH]cc(F)c(=O)[nH]1		10.5 µM (active)	10.5 µM (active)	9.35 µM (active)	8.33 µM (active)	9.35 µM (active)	10.5 µM (active)		-6.36%	inactive

Source: PubChem BioAssay (NCATS)
